In PubChem BioAssay (EPA / NIEHS):
Inconclusive results are not listed. Calls of active or inactive are those of the source. The calls were made as follows, unless noted: active = hit-call score of the fitted dose curve at least 0.9, where 1 is the maximum; inactive = score below 0.9.

Legend:
[1] = CCTE_Mundy_HCI_Cortical_Synap_Neur_Matur_NeuriteSpotCountPerNeuron: CCTE's Synaptogenesis and Neurite Maturation Assay in rat cortical cells for Neurite Spot Count per Neuron Count, Mundy Lab (AID 2284215)
Method in brief: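 Developing rat cortical neurons, with glia suppressed by AraC, are exposed to chemicals from DIV 7 to DIV 12. Automated fluorescence imaging of MAP2-labelled neurites and synaptophysin puncta yields a count per neuron, normalised against DMSO wells.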

[2] = CCTE_Mundy_HCI_Cortical_Synap_Neur_Matur_SynapseCount: CCTE's Synaptogenesis and Neurite Maturation Assay in rat cortical cells for Synapse Count, Mundy Lab (AID 2284218)
Method in brief: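 Read-out: synapse number per neuron, automated high-content imaging of fixed cells immunostained for MAP2 and synaptophysin plus Hoechst nuclei. Rat primary cortical cultures, AraC at DIV 5, chemical dosing DIV 7–12. Positive-direction fit relative to DMSO.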

[3] = CCTE_Mundy_HCI_Cortical_Synap_Neur_Matur_NeuriteCount: CCTE's Synaptogenesis and Neurite Maturation Assay in rat cortical cells for Neurite Count, Mundy Lab (AID 2284222);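 also: exposure from day 7 to day 12 in vitro with readout at day 12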
Method in brief: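 Primary rat cortical cells were plated, treated with AraC at DIV 5, then exposed to chemicals from DIV 7 through DIV 12. After fixation and immunostaining for MAP2 and synaptophysin, imaging quantified neurites, with DMSO as the negative control.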

[4] = CCTE_Mundy_HCI_Cortical_Synap_Neur_Matur_CellBodySpotCount: CCTE's Synaptogenesis and Neurite Maturation Assay in rat cortical cells for Cell Body Spot Count, Mundy Lab (AID 2284223)
Method in brief: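 Chemicals were applied to AraC-treated rat primary cortical cells at DIV 7 and measured at DIV 12. Fixed cells were labelled for MAP2, synaptophysin and nuclei, and high-content imaging gave cell body synaptophysin spot counts per neuron relative to DMSO.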

[5] = CCTE_Mundy_HCI_Cortical_NOG_NeuronCount: CCTE's Neurite Outgrowth Assay in rat cortical cells for Neuron Count, Mundy Lab (AID 2284236; active = hit-call score of the fitted dose curve at least 0.9, where 1 is the maximum;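 also: neurons counted by imaging betaIII-tubulin and Hoechst stained cortical cells; cells exposed to compound for about 48 hours before fixation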)
Method in brief: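 Read-out: neuron number by high-content imaging of betaIII-tubulin (Alexa Fluor-488) and Hoechst-labelled rat primary cortical cells.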

[6] = CCTE_Mundy_HCI_Cortical_NOG_BPCount: CCTE's Neurite Outgrowth Assay in rat cortical cells for Branch Point Count, Mundy Lab (AID 2284237)
Method in brief: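 Measured 50.33 h after dosing, this morphology endpoint uses rat primary cortical cultures labelled for betaIII-tubulin. Branch points are quantified by high-content imaging, with DMSO as negative control and baseline.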

[7] = CCTE_Mundy_HCI_hNP1_Casp3_7: CCTE's Caspase-Glo 3/7 Assay in human neuroprogenitor cells for Apoptosis, Mundy Lab (AID 2284240)
Method in brief: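 Luminescent caspase-3/7 readout, 26.5 h post-dose, in human neural progenitor cells from WA09 embryonic stem cells. Cells grew 40–44 h at 37 °C, 5% CO2 before chemical addition. Activity analysed as signal increase over DMSO baseline.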

[8] = CCTE_Mundy_HCI_hNP1_CellTiter: CCTE's Cell Titer-Glo 2 Assay in human neuroprogenitor cells for Viability, Mundy Lab (AID 2284241; active = hit-call score of the fitted dose curve at least 0.9, where 1 is the maximum)
Method in brief: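 Viability read as luminescent ATP content (CellTiter-Glo, 30 min room temperature) twenty-four hours after dosing, relative to DMSO. Cells: WA09-derived hNP1 neuroprogenitors on poly-L-ornithine/laminin, plated 40 to 44 hours before chemical.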

[9] = IUF_NPC2c_oligodendrocyte_migration_120hr: Leibniz Research Institute for Environmental Medicine (IUF) 120-hour Neural Progenitor Cell Migration Assay for Oligodendrocyte Migration (NPC2c) (AID 2284297);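 also: O4-positive oligodendrocyte migration distance divided by radial glia migration distance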
Method in brief: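 Using fetal brain neural progenitor spheres differentiating in N2 medium at 37C, compounds were present for 120 h. Oligodendrocyte migration distance, normalized to radial glia migration, was measured from imaged O4 staining.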

[10] = IUF_NPC2a_radial_glia_migration_120hr: Leibniz Research Institute for Environmental Medicine (IUF) 120-hour Neural Progenitor Cell Migration Assay for Radial Glia Migration (NPC2a) (AID 2284298)
Method in brief: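 Exposure of 0.3 mm primary hNPC spheres runs day 0 to 120 h with a half-volume medium change at day 3. Fixed cells get Hoechst staining; high-content analysis of nuclear positions yields radial glia migration distance per well, compared against DMSO controls.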

[11] = IUF_NPC2a_radial_glia_migration_72hr: Leibniz Research Institute for Environmental Medicine (IUF) 72-hour Neural Progenitor Cell Migration Assay for Radial Glia Migration (NPC2a) (AID 2284299)
Method in brief: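 Readout: mean of four manual brightfield measurements of radial glia migration distance (um) at 72 h. hNPC spheres (0.3 mm) exposed to 7 compound concentrations plus solvent control on PDL/laminin, 37C, 5% CO2; activity fitted relative to DMSO.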

[12] = IUF_NPC2b_neuronal_migration_120hr: Leibniz Research Institute for Environmental Medicine (IUF) 120-hour Neural Progenitor Cell Migration Assay for Neuron Migration (NPC2b) (AID 2284300)
Method in brief: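 Fetal human NPC spheres migrate on PDL/laminin during 120 h compound treatment; neuronal migration distance, glia-normalized, scored versus DMSO control.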

[13] = IUF_NPC3_neuronal_differentiation_120hr: Leibniz Research Institute for Environmental Medicine (IUF) 120-hour Neuronal Differentiation Assay (NPC3) (AID 2284301)
Method in brief: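 hNPC spheres, PDL/laminin, DMEM/F12 3:1 + 1% N2, 37C, 5% CO2; 7 concentrations + solvent control, 5 d exposure, half-change day 3. Fix 120 h; TUBB3/Hoechst ICC, CNN neuron calling; % neurons vs nuclei, DMSO-normalized.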

[14] = IUF_NPC4_neurite_length_120hr: Leibniz Research Institute for Environmental Medicine (IUF) 120-hour Neuronal Morphology Assay for Neurite Length (NPC4) (AID 2284302)
Method in brief: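 hNPC spheres (0.3 mm, fetal brain GW 16-19) on PDL/laminin, DMEM:F12 3:1 + 1% N2, 37C 5% CO2; 7 concs + solvent control, day 0-5, half medium change d3; fix 120 h, TUBB3 ICC, mean neurite length um vs DMSO.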

[15] = IUF_NPC5_oligodendrocyte_differentiation_120hr: Leibniz Research Institute for Environmental Medicine (IUF) 120-hour Oligodendrocyte Differentiation Assay (NPC5) (AID 2284304; active = hit-call score of the fitted dose curve at least 0.9, where 1 is the maximum;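 also: primary human fetal neural progenitor spheres plated to migrate and differentiate; share of O4-positive cells among Hoechst nuclei found by CNN image analysis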)
Method in brief: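 After plating on poly-D-lysine/laminin, fetal-derived hNPC spheres differentiated for 120 h at 37C in compound-containing N2 medium, refreshed by half on day 3. O4 immunostaining over Hoechst nuclei in the migration zone gave oligodendrocyte percentage relative to DMSO.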

[16] = IUF_NPC2-5_cytotoxicity_72hr: Cytotoxicity Assessment at 72 hours in the Leibniz Research Institute for Environmental Medicine (IUF) Neural Progenitor Cell Migration and Differentiation Assay for Cytotoxicity (NPC2-5) (AID 2284306; active = hit-call score of the fitted dose curve at least 0.9, where 1 is the maximum;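 also: LDH release into supernatant measured by resorufin fluorescence marking membrane damage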)
Method in brief: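 hNPC spheres (0.3 mm), PDL/laminin, DMEM/F12 3:1 + 1% N2; cpd from d0, 7 concs + SC, DMSO max 0.1%; half-medium refresh d3. Readout: supernatant LDH via resorufin fluorescence (RFU), 72 h; gain-of-signal fit.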

[17] = IUF_NPC2-5_cytotoxicity_120hr: Cytotoxicity Assessment at 120 hours in the Leibniz Research Institute for Environmental Medicine (IUF) Neural Progenitor Cell Migration and Differentiation Assay (NPC2-5) (AID 2284307; active = hit-call score of the fitted dose curve at least 0.9, where 1 is the maximum)
Method in brief: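 Membrane-integrity loss is quantified by LDH in supernatant after five days of exposure of migrating, differentiating human fetal NPC spheres; seven serially diluted concentrations are tested with DMSO kept at or below 0.1%.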

[18] = IUF_NPC2-5_cell_number_120hr: Cell Number Assessment at 120 hours in the Leibniz Research Institute for Environmental Medicine (IUF) Neural Progenitor Cell Migration and Differentiation Assay (NPC2-5) (AID 2284308);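 also: count of Hoechst-stained nuclei in migration zone around plated human neural progenitor spheres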
Method in brief: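 Seven-point serial dilutions plus solvent control were applied to plated 0.3 mm hNPC spheres at differentiation start, with medium half-replaced at day 3. Nuclei positive for Hoechst in the migration zone were enumerated at 120 h.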

[19] = IUF_NPC2-5_viability_120hr: Viability Assessment at 120 hours in the Leibniz Research Institute for Environmental Medicine (IUF) Neural Progenitor Cell Migration and Differentiation Assay (NPC2-5) (AID 2284312)
Method in brief: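 Human fetal neural progenitor spheres (0.3 mm) plated on poly-D-lysine/laminin in N2 differentiation medium, exposed 120 h with half-medium refresh at day 3. Viability by alamar blue resazurin fluorescence; 7 concentrations, DMSO max 0.1%.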

[20] = CCTE_Mundy_HCI_iCellGluta_NOG_NeuriteLength: CCTE's Neurite Outgrowth Assay in iCellGluta cells for Neurite Length, Mundy Lab (AID 2284318; active = hit-call score of the fitted dose curve at least 0.9, where 1 is the maximum)
Method in brief: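 Automated high-content imaging of betaIII-tubulin (Alexa Fluor-488) and Hoechst-stained cells gave neurite length, normalized to the DMSO baseline.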

[21] = IUF_NPC1_cytotoxicity_72hr: Cytotoxicity Assessment at 72 hours in the Leibniz Research Institute for Environmental Medicine (IUF) Neural Progenitor Cell Proliferation Assay (NPC1) (AID 2284332; active = hit-call score of the fitted dose curve at least 0.9, where 1 is the maximum;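 also: rising LDH signal means more cytotoxicity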)
Method in brief: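 LDH in supernatant, resazurin→resorufin fluorescence (RFU), 72 h exposure, no re-dosing. Cells: primary hNPC spheres, one per well, EGF+FGF medium, 37C/5% CO2, pH 7.2-7.6. Fit: positive direction vs baseline and dynamic range.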

[22] = CCTE_Mundy_HCI_iCellGluta_NOG_NeuronCount: CCTE's Neurite Outgrowth Assay in iCellGluta cells for Neuron Count, Mundy Lab (AID 2284340; active = hit-call score of the fitted dose curve at least 0.9, where 1 is the maximum;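 also: cells fixed about 48 h after compound addition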)
Method in brief: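 Neuron count read by automated high-content imaging of Hoechst 33342 and betaIII-tubulin/Alexa Fluor-488 labelling in human iPSC glutamatergic neurons. Activity fitted relative to DMSO.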

[23] = CCTE_Mundy_HCI_iCellGluta_NOG_NeuriteCount: CCTE's Neurite Outgrowth Assay in iCellGluta cells for Neurite Count, Mundy Lab (AID 2284342; active = hit-call score of the fitted dose curve at least 0.9, where 1 is the maximum;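 also: chemical exposure about 48 hours starting 2 hours after plating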)

Measured: outcome

C[C@@H]1CC[C@@H](C(C)(C)O)[C@H](O)C1
inactive: all assays above
